Measured values reported in PubChem BioAssay AID1345083 (National Center for Advancing Translational Sciences (NCATS), 2018).
Out of some 94,000 compounds screened, about 6,200 (6.6%) were called active. Another 31% or so got no clear call; they are omitted. Only a selection was taken, and actives are over-represented in it overall. A number with no mark means an inactive call. The call rests on the fitted dose curve; in most records, active means well fitted inhibition curve with a large enough effect; inconclusive means small, poorly fitted or top-dose-only effect; inactive means flat fitted curve, though single readings scatter.
On the % scale 0 is the no-effect control and ±100 the full control effect; potency means the concentration at half of the fitted maximal effect.

Test: Cytotoxic Profiling in HEK 293 Cell Line of Diverse Libraries Using Quantitative High-Throughput Screening; further: nearly all actives have a fitted effect of over 60% in size
Conditions: HEK 293 viability, ATP luminescence (CellTiter-Glo), 48-72 h; series mostly up to 115 µM; activity change, negative = cytotoxicity: at the top concentration
Outline: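 ATP-coupled CellTiter-Glo luminescence served as viability read-out, recorded 10 min after reagent addition at room temperature. HEK 293 cells, 250 cells/well, had been incubated with pintool-transferred compound for 48 or 72 hr at 37 degree Celsius.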
In the case of CC(C)Nc1ncc(C(=O)NC2CCCN(CCc3ccccc3)C2)cn1 (centres undefined), the “outcome” value is reported as “inactive”.
In the case of COc1ccc(O[C@H]2COCCN(Cc3nccn3C)C2)cc1, the “activity change, negative = cytotoxicity” value is reported as -11.1% [at 172 µM].
For O=C(Cc1cccc(Cl)c1)N1CCC2(CN[S+](=O)([O-])c3cccnc3O2)C1 (centres undefined), the “activity change, negative = cytotoxicity” value was 4.07%.
In the case of O=C1NCCCCCN(Cc2cccnc2)[C@@H]2CN(C(=O)C3CCCCC3)CC[C@@H]12, the “activity change, negative = cytotoxicity” value is reported as -21.9%.
With CCCc1nn(-c2cccc(F)c2)c(OC(C)=O)c1-c1ccc(NC(C)=O)cc1 the “activity change, negative = cytotoxicity” value was -31.7%.
In the case of NCC(=O)N1Cc2ccccc2CC2(CCCCN2CC2CCOCC2)C1 (centres undefined), the “activity change, negative = cytotoxicity” value is reported as -4.35%.
With COc1cccc(CN2CC(O)CN(S(C)(=O)=O)CC2=O)c1OC (centres undefined) the “activity change, negative = cytotoxicity” value was -15.1%.
With Fc1ccc(Nc2nc(-c3ccccc3F)no2)cc1 the Potency was 39.8 µM (active).
With CCN(CC)C(=O)N1CCCC(c2nc(CCOCC3CCOCC3)no2)C1 (centres undefined) the “activity change, negative = cytotoxicity” value was -24%.
With CC1Oc2ccc(NC(=O)c3ccc([N+](=O)[O-])cc3)cc2CN(Cc2ccccc2)C1=O (centres undefined) the Potency was 31.6 µM (active).
For O=C(O)CCNC(=O)Cn1nc2c(cc1=O)CCCCC2, the “activity change, negative = cytotoxicity” value was 7.02%.
For COCCCN(CCC(=O)NCc1ccc(F)cc1)C(=O)c1cc(C)oc1C, the “outcome” value was “inactive”.
With Cc1ccccc1C(=O)N1CCN(C(=O)c2nc3cccnc3n(C3CC3)c2=O)CC1 the “outcome” value was “inactive”.
With CN(Cc1ccc(-c2ccccc2)cc1)C(=O)c1ccccc1F the Potency was 89.1 µM (active).
In the case of COc1ccc(-n2nc(C)c([C@H]3C=C[C@@H](OC(=O)Nc4cccc(F)c4)C3)c2C)cc1, the Potency is reported as 20 µM (active).
With O=C1CC(c2ccccc2)N(C(=O)C2CC2)CCCN(C(=O)Cc2cccc(F)c2)CCN1 (centres undefined) the “activity change, negative = cytotoxicity” value was 2.27%.
In the case of COc1ccc(C(=O)N2CCCN(C(=O)C3CC3)C(c3ccccc3)CC(=O)NCC2)cn1 (centres undefined), the “outcome” value is reported as “inactive”.
For CCOc1nccnc1NC1CCN(C(=O)c2cccnc2)CC1, the “activity change, negative = cytotoxicity” value was 6.7%.
In the case of COc1cccc(CC(=O)NC2CCN(c3cn[nH]c(=O)c3)CC2)c1, the “activity change, negative = cytotoxicity” value is reported as 1.18%.
For O=C(Nc1cccc(F)c1)N1CCCC(CN2CCOCC2)CC1 (centres undefined), the “activity change, negative = cytotoxicity” value was -4.63%.
In the case of COc1ccc(Nc2cc3c(nc2-c2ccccc2)nc(C(=O)NCCN(C)C)n3C)cn1, the “activity change, negative = cytotoxicity” value is reported as -23.9%.
With COc1ccc(NC(=O)N[C@@H]2C=C[C@@H](c3c(C)nn(-c4ccc(C(C)(C)C)cc4)c3C)C2)cc1 the Potency was 31.6 µM (active).
In the case of O=C(NCCc1ccccc1)NC1CCc2nn(CC3CC3)c(=O)n2CC1 (centres undefined), the “outcome” value is reported as “inactive”.
With O=C(CCC1CCN(S(=O)(=O)c2ccccc2)CC1)NCc1ccccn1 the “activity change, negative = cytotoxicity” value was -11.2%.
In the case of COc1ccccc1C(=O)N1CCC(n2cnnc2C2CC2)CC1, the “outcome” value is reported as “inactive”.
With CNC(=O)[C@@H]1CN(C(=O)Cn2c(=O)oc3ccccc32)C[C@H]1c1nc(C)no1 the “outcome” value was “inactive”.
In the case of COc1cccc(CC(=O)NCCc2noc(-c3cccnc3)n2)c1, the “activity change, negative = cytotoxicity” value is reported as -3.51%.
In the case of COc1ccccc1-c1onc(C)c1C(=O)NCCC(c1ccccc1)c1ccccc1, the Potency is reported as 25.1 µM (active).
For Cc1ccc(CN2C(=O)[C@@H]3C[C@@H](O)CN3C3(CN(Cc4ccccn4)C3)C2=O)o1, the “activity change, negative = cytotoxicity” value was -2.96% [at 172 µM].
With CC1(c2cccnc2)N(Cc2ccccc2)C(=O)OC12CCN(C(=O)c1cccc(Cl)c1)CC2 (centres undefined) the “activity change, negative = cytotoxicity” value was -18%.
With CCC(=O)N1CCC2(CC1)CC(N1CCN(CC(C)C)CC1)CCO2 (centres undefined) the “activity change, negative = cytotoxicity” value was -2.2%.
For Cc1nn(-c2ccc(C(C)C)cc2)c(C)c1[C@@H]1C=C[C@@H](NC(=S)NCC(C)C)C1, the Potency was 25.1 µM (active).
In the case of Cc1ccc(NC(=O)c2cc(C(C)(C)C)nc3c2cnn3C)cc1, the Potency is reported as 79.4 µM (active).
With COc1cccc(Nc2n[nH]c(C(O)c3cccc(C(F)(F)F)c3)n2)c1 (centres undefined) the Potency was 79.4 µM (active).
In the case of Cc1ccc(-n2nc(C(=O)N3CC[C@](C)(O)C(C)(C)C3)c(O)cc2=O)cc1, the “activity change, negative = cytotoxicity” value is reported as 1.18%.
For c1ccc(-c2nc(C3CCOCC3)nn2CC2COCCO2)cc1 (centres undefined), the “activity change, negative = cytotoxicity” value was 4.62%.
With O=S(=O)(Cc1cccc(F)c1)N1CCC(C2CCNC2)CC1 (centres undefined) the “activity change, negative = cytotoxicity” value was -18.2%.
For Cc1ccccc1CN1CCC2(C1)C(=O)N(C)C(=O)N2C (centres undefined), the “outcome” value was “inactive”.
With COCc1nc(C2CCN(C(=O)c3ccn[nH]3)C2)no1 (centres undefined) the “activity change, negative = cytotoxicity” value was -5.05%.
With COc1ccccc1CC(=O)NCc1nnc2c(-c3nc(C(C)C)no3)cccn12 the “activity change, negative = cytotoxicity” value was -10%.
For O=C(c1ccc2c(c1)[nH]c(=O)n2C1CCC(O)CC1)N1CCc2ccccc2C1 (centres undefined), the “activity change, negative = cytotoxicity” value was -26%.
With COCCOCc1nc(C2CCN(C(=O)c3ccncc3)CC2)no1 the “activity change, negative = cytotoxicity” value was -0.248%.
In the case of O=C(NC1CCCCC1)N1CCCCC1c1noc(COCC2CC2)n1 (centres undefined), the “outcome” value is reported as “inactive”.
With COCCNC(=O)C1CCCN(Cc2cccc(-c3cccs3)c2)C1 (centres undefined) the “activity change, negative = cytotoxicity” value was -13.6%.
For O=C(NC1CCCCC1)N1CCCCCC1c1nc(-c2cccnc2)no1 (centres undefined), the “outcome” value was “inactive”.
For CCn1cc(C(=O)N2C[C@@H](COCC3CC3)[C@H](c3ccccn3)C2)cn1, the “activity change, negative = cytotoxicity” value was -23.9%.
In the case of O=C(NCc1ccccn1)C1CCN(C(=O)c2ccc(-c3cccs3)cc2)CC1, the “activity change, negative = cytotoxicity” value is reported as -23.9%.
For CN(Cc1ccc(OC(F)(F)F)cc1)C(=O)C1(C)CCOCC1, the “activity change, negative = cytotoxicity” value was -28%.
In the case of O=C1CCN(Cc2ccncc2)CCCC(C(=O)Nc2cccc(F)c2)CCN1 (centres undefined), the “activity change, negative = cytotoxicity” value is reported as -1.43%.
